Test results as given in PubChem BioAssay AID588790 (National Center for Advancing Translational Sciences (NCATS), 2011).
About 85 (7%) of roughly 1,200 compounds were called active. The call rests on the fitted dose curve. What follows is part of a selection rich in actives, with near analogues and random picks from the rest.

These compounds were tested against Beta-2 adrenergic receptor (Homo sapiens) (UniProt P07550) (assay: qHTS assay of beta-arrestin-biased ligands of beta2-adrenergic receptor: Hit Validation with GloSensor). Details: W9-Glo22F cells, GloSensor cAMP luminescence, beta2AR agonism; activation: at 46.1 µM (top of the series).
Chain of Beta-2 adrenergic receptor (Homo sapiens) (P07550 whole entry, looked up): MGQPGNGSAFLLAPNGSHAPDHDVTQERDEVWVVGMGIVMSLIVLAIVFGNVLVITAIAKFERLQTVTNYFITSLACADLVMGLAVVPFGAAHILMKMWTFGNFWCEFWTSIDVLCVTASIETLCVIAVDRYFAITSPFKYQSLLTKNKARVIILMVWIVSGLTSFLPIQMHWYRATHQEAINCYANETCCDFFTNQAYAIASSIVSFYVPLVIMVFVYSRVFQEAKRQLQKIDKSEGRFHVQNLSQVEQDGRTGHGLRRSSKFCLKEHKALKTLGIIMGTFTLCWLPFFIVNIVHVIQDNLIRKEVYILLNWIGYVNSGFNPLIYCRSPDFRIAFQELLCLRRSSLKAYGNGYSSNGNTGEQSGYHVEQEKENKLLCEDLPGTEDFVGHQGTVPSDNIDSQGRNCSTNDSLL
How it was run: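 W9-Glo22F cells plated and incubated overnight at 37 deg C, 5% CO2, then compounds pinned in. GloSensor reagent added, 10 min at room temperature, luminescence read.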
Potency means the concentration at half of the fitted maximal effect.
Wherever activation is given: 0% is about no effect.

activation, inactive:
CN(C)S(=O)(=O)c1cccc(NC(=S)N/N=C/c2ccco2)c1 0.306%, CCc1cc2c(=O)[nH]c(-c3ccccn3)nc2s1 0.306%, Clc1cccc(Cl)c1C1Nc2cccc3cccc(c23)N1 -1.01%, C/C(=N\NC(=S)NC(C)C)c1ccccc1OC(F)F -1.16%, CCOC(=O)c1c(NC(=O)CSc2cccc[n+]2[O-])sc(C(=O)Nc2ccccc2)c1C -1.16%, O=C(/C=C/c1ccc(N2CCCCC2)c([N+](=O)[O-])c1)c1ccc(S(=O)(=O)N2CCCC2)cc1 0%, NC(=S)N/N=C/c1ccccc1OC(=O)c1cc2ccccc2oc1=O 1.16%, CCOc1ccc(/C(CCC(=O)O)=N/NC(=S)NC(C)C)cc1 1.71%, COc1cccc(C(=O)C2CCCN(Cc3cccc(-n4nc(C)cc4C)c3)C2)c1 (configuration not stated) 12.8%, O=C(COC(=O)c1n[nH]c(=O)c2ccccc12)NCc1ccccc1 8.45%, CN(c1ccccc1)S(=O)(=O)c1ccc(C(=O)Nc2nccs2)cc1 0.459%, NC(=S)NN=C(c1ccccc1)c1ccccc1 -1.16%, CCOC(=O)c1c(C)nc2c(c1-c1ccccc1)C(=O)CC(C)(C)C2 1.16%, O=C(CNC(=O)C(c1ccccc1)c1ccccc1)N/N=C\c1cccc(O)c1 -0.857%, S=C(NN=C1CCN(Cc2ccccc2)CC1)NC1CCCCC1 -1.01%, CCCCCC(=O)Nc1cccc(C2=NOC3(C2)C[C@@H](C(N)=O)N(C(=O)CC(c2ccccc2)c2ccccc2)C3)c1 (some centres not stated) 0%, CC1CCCC/C1=N\NC(=S)NCCc1ccccc1 (configuration not stated) -1.16%, O=C(CN1C(=O)C2C3CC(C(Br)C3Br)C2C1=O)N1CCN(Cc2ccccc2)CC1 (configuration not stated) 0.153%, Cc1cccc(NC(=S)NC(=O)C2CC2)c1 -1.16%, CS/C(N)=N/N=C/c1cc(C)ccc1O -0.857%, O=S(=O)(N1CCOCC1)N1CCOCC1 -1.16%, CCN(CC)C(=O)[C@H]1CC(CC(=O)NCc2ccc(OC)c(OC)c2)C(=O)N2CCc3c([nH]c4ccccc34)[C@]12C (some centres not stated) -1.16%, O=C(Oc1ccc(Cl)c2cccnc12)c1ccco1 -1.16%, CCC(Sc1nc(C)cc(=O)[nH]1)C(=O)Nc1nc2c(s1)CCCC2 (configuration not stated) 4.96%, CCOC(=O)N1C/C(=C\c2ccccc2)C(=O)/C(=C/c2ccccc2)C1 0.153%, COc1ccccc1-c1cc(C(=O)N2CCN(c3ccccc3OC)CC2)no1 0.153%

Potency, active:
CC(NCCc1ccc(O)cc1)C(O)c1ccc(O)cc1 (configuration not stated) 0.0116 µM, COc1cc(/C(C)=N/NC(=S)NC(C)C)cc(OC)c1OC 18.4 µM, COc1cccc(NC(=S)N/N=C2\CC(C)(C)Oc3ccc(O)cc32)c1 25.9 µM, CCOc1ccc(C(C)=O)cc1COC(=O)c1ccc2c(c1)NC(=O)CS2 4.61 µM, OCc1ccnc2c(O)cccc12 25.9 µM, CCNc1nc(NC(C)CC)nc(ON=C(C)C)n1 (configuration not stated) 32.6 µM
